This is an account of results in ChEMBL document CHEMBL3433997, “St. Jude Leishmania screening dataset” (2016).

The target of the first experiment is Solute carrier family 2, facilitated glucose transporter member 1 (Homo sapiens) (UniProt P11166). As to the kind of experiment: ST_JUDE_LEISH: Cytotoxicity at 2uM final concentration against transgenic Leishmania Mexicana promastigotes LmGLUT1 that are glucose transport deficient and complemented with the human glucose transporter GLUT1. Activity is measured by DNA content using SYBR green in vitro. Format: functional.
Sequence of Solute carrier family 2, facilitated glucose transporter member 1 (Homo sapiens) (P11166 whole entry): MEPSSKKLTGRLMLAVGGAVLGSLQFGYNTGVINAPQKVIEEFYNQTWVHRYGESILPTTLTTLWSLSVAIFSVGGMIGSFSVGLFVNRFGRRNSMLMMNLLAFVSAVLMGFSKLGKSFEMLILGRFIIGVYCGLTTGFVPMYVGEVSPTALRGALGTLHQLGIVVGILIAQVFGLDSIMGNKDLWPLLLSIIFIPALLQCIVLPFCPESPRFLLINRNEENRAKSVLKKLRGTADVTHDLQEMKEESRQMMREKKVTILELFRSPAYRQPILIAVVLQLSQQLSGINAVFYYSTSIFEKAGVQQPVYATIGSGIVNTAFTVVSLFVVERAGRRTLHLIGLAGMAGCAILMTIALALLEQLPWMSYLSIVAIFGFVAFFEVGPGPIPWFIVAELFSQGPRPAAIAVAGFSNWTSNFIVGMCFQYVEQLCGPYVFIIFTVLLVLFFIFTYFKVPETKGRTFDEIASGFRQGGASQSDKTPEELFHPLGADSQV
By inhibition is commonly meant the change of the read-out against control, counted positive when it falls. Turning to `O=C(NC(=O)c1ccccc1)NC1CCN(c2ccnc3cc(Cl)ccc23)C1` (stereo unspecified), the inhibition was -0.37%. The same measure, in the same setting: as for `CCCN(c1ccc(C(F)(F)F)cc1[N+](=O)[O-])S(=O)(=O)C(c1ccccc1)c1ccc(C(F)(F)F)cc1[N+](=O)[O-]` (stereo unspecified), the figure is -0.48%; as for `Cc1cc2c3c(N)nc(N)nc3ccc2n1C`, 6.53%. On the same count and under the same terms, next, `O=c1cc(NCCC(CNCc2ccoc2)NCc2cc(Br)cc(Br)c2)[nH]c2ccccc12` (stereo unspecified): 6.77%; `CCCCN(CCCC)C(=N)c1cccc2c1CCCC2`: 2.36%.

Turning to `Cc1cc(N[C@@H](Cc2ccccc2)C(=O)NC2CCCC2)nc(NCCc2ccc(F)cc2)n1`, the inhibition was determined as 5.06%. On the same count and under the same terms, next, `CCN(CC)CCN(Cc1ccc(-c2ccc(C(F)(F)F)cc2)cc1)C(=O)Cn1c(CCc2cccc(F)c2F)nc(=O)c2ccccc21`: 1.51%; `CSc1ccc(C=CC(=O)NC(=O)c2ccccc2O)cc1`: 1.32%; `CCc1cc(Br)c(CNCCCNc2cc(=O)c3ccccc3[nH]2)s1`: 0.41%.

For a further experiment, the target named is Hexose transporter 1 (Plasmodium falciparum) (UniProt O97467). Kind of experiment: ST_JUDE_LEISH: Cytotoxicity at 2uM final concentration against transgenic Leishmania Mexicana promastigotes LmPfHT that are glucose transport deficient and complemented with the Plasmodium falciparum hexose transporter. Activity is measured by DNA content using SYBR green in vitro. The experiment is classed as functional.
For `Cc1sc(C)c(CNCCCNc2cc(=O)c3ccccc3[nH]2)c1Br`, the inhibition was determined as 2%.

`C=CCC(C(=O)Nc1ccnc2ccc(OC)cc12)C1CCN(CCCCCCC)CC1` (stereo unspecified): the inhibition worked out at 1.29%. Same read-out and setting: as for `CCCCCCCN1CC[C@@H](CCCc2ccnc3ccc(OC)cc23)[C@@H](CNC)C1`, the figure is -1.11%.

As for `COc1cc2c(cc1C(F)(F)F)N(C(=O)Nc1cc(F)c(F)c(-c3cccnc3)c1)CC2`, the inhibition is 1.42%. For `O=C(Nc1cc(Cl)ccc1O)c1cnn2c(C(F)(F)F)cc(-c3cccs3)nc12`, the inhibition stood at 4.71%.

In the case of `O=C(Nc1ccc(Oc2ccccc2)cc1)N(Cc1ccc(-c2ccc(CN3CCNCC3)cc2)cc1)C1CCN(Cc2ccccc2)CC1`, the inhibition was -1.14%.

Consider `CNC(=O)c1cc(F)c(F)cc1Nc1nc(Nc2cccc(CS(C)(=O)=O)c2)ncc1Cl`, for which the inhibition was determined as 1.35%.

Turning to `COc1ccccc1C1CC(c2ccccc2)=NN1C(=O)c1ccccc1` (stereo unspecified), the inhibition was -0.25%.

On to `Cc1nc(-c2ccc(-c3ccc(NC(=O)Nc4ccc(I)c(OCCN(C)C)c4)cc3)c(C)c2)no1`, for which the inhibition was found to be 5.44%.

`Cc1cc(NCCc2ccccc2)nc(N/C(=N/CC(=O)OC(C)(C)C)Nc2ccc(C(F)(F)F)cc2)n1`: the inhibition was determined as 0.44%. On the same count and under the same terms, as for `Oc1c(C=Nn2cnnc2)sc2ccccc12`, the figure is 5.61%. For the molecule `CC(C)c1ccc(NC(=O)c2ccc(C(=O)NC3CCN(CC4CCCCC4)C3)cc2)cc1` (stereo unspecified), the inhibition turned out to be 4.18%. Same read-out and setting: as for `NC(=O)c1cccc(Nc2nccc(Nc3ccc(Oc4c(Cl)cccc4Cl)c(Cl)c3)n2)c1`, the figure is 9.62%; as for `Cc1cc(N[C@@H](Cc2ccccc2)C(=O)Nc2ccccc2)nc(NCCc2ccc(F)cc2)n1`, 3.68%. On to `O=C(NCc1ccc(F)cc1)c1ccc(N2CCN(c3ccncc3)CC2)cn1`, for which the inhibition was -0.85%.

On to `O=C(C=Cc1ccc(Cl)c(Cl)c1)NCCCCCN1CCC(CCCNS(=O)(=O)c2ccc(F)cc2)CC1`, for which the inhibition was -1.5%. Take `CN(C)CCC1CCCc2ccc(NC(=O)Nc3ccc(-c4ccncc4)c4ccccc34)cc21` (stereo unspecified): the inhibition turned out to be 1.03%. Same read-out and setting: next, `O=C(Nc1ccc([N+](=O)[O-])cc1)Nc1cc(OCC(F)(F)F)cc(OCC(F)(F)F)c1`: 5.79%; `Cc1ccc(Nc2nccc(NCC(O)c3ccc(C(F)(F)F)cc3)n2)cc1` (stereo unspecified): 6.26%; `Cc1ccc2[nH]c(C)cc(=NN=CC=Cc3ccccc3)c2c1`: 1.15%.

With `COc1ccc(C(=O)N2CCC3(CC2)C(=O)N(CC(=O)NCC2CCCCC2)CN3c2ccccc2)c(OC)c1`, the inhibition amounted to 7.03%. With `CNC(=O)Cc1ccc(C(=O)Nc2cccc(-c3csc(-c4nc5ccccc5[nH]4)c3)c2)cc1`, the inhibition was -0.06%.

Turning to `CCCC1N=C(N)N=C(N)N1c1ccc(C)c(C)c1` (stereo unspecified), the inhibition is -2.19%.

Turning to `CC(C)CCN1CCCN(Cc2ccc(C(=O)Nc3ccc(C(C)(C)C)cc3)cc2)CC1`, the inhibition was determined as 1.37%.

Take `O=C(NC(=O)c1ccccc1O)c1ccccc1O`: the inhibition is 0.7%. Consider `COc1ccc(CNC2CCN(C)CC2)cc1-c1ccc(S(=O)(=O)NCc2ccccc2)cc1`, for which the inhibition amounted to 4.24%.

Consider `O=C(Nc1cccc(C(F)(F)F)c1)c1cccc(S(=O)(=O)NCC2CCCN(Cc3ccccc3)C2)c1` (stereo unspecified), for which the inhibition is 1.75%. Still for that read-out and setting: as for `COc1cc(Nc2ccc3cc(S(=O)(=O)N4CCCCC4C)ccc3n2)cc(OC)c1OC` (stereo unspecified), the figure is 34.2%. Still for that read-out and setting: as for `CN1CCN(CC(=O)Nc2cccc(-c3ccc(-c4nc5cc(C(F)(F)F)ccc5[nH]4)cc3)c2)CC1`, the figure is 0.81%. Turning to `CC(C)C[C@H](NC(=O)c1ccc(OCCN2CCOCC2)cc1)C(=O)N[C@H](/C=N/N1CCN(C)C1=O)CCc1ccccc1`, the inhibition is 5.16%.

In the case of `O=C(NC(=O)c1ccccc1)NC1CCN(c2ccnc3cc(Cl)ccc23)C1` (stereo unspecified), the inhibition was 1.75%. On to `CCCN(c1ccc(C(F)(F)F)cc1[N+](=O)[O-])S(=O)(=O)C(c1ccccc1)c1ccc(C(F)(F)F)cc1[N+](=O)[O-]` (stereo unspecified), for which the inhibition turned out to be 6.88%.
